# The sample as a whole holds a higher share of the strongest signals than the screen did.
# B1: FimD (Bordetella pertussis) (protein)
# chain: MPARVISFCGAALAVWAGLAVQPAMAVDPPVDCGRALGLHFWSSASLISDQTPDGTLIGKPVVGRSLLSKSCKVPDDIKEDLSDNHDGEPVDIVLELGSNYKIRPQSYGHPGIVVDLPFGSTEETGIAIYIDFGSSPMQKVGERQWLYPQKGEVLFDVLTINGDNAEVRYQAIKVGPLKRPRKLVLSQFPNLFTYKWVFMRGTSQERVLAQGTIDTDVATSTIDLKTCRYTSQTVSLPIIQRSALTGVGTTLGMTDFQMPFWCYGWPKVSVYMSATKTQTGVDGVALPATGQAAGMASGVGVQLINGKTQQPVKLGLQGKIALPEAQQTESATFSLPMKAQYYQTSTSTSAGKLSVTYAVTLNYD
# Assays:
# Test in all cases: glycan array binding signal (z-score within array); higher = stronger binding
# Conditions in all cases: glycan notation: IUPAC condensed, linker removed
# [1] = molecular target: Fuc(a1-2)Gal(b1-3)GlcNAc(b1-3)GalNAc
# Summary of the method: (§1)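 The binding signal is a Z-score computed within each array. Data were drawn from 3228 arrays in the Consortium for Functional Glycomics database, restricted to those with a known protein sequence. Scores were averaged over arrays of the same protein sequence at different concentrations or buffers, and over linkers, and negative values can be taken as non-binding.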
# [2] = molecular target: Fuc(a1-2)Gal(b1-4)GlcNAc6S
# Summary of the method: as §1
# [3] = molecular target: Fuc(a1-2)Gal(b1-4)[Fuc(a1-3)]GlcNAc(b1-2)[Fuc(a1-2)Gal(b1-4)[Fuc(a1-3)]GlcNAc(b1-4)]Man(a1-3)[Fuc(a1-2)Gal(b1-4)[Fuc(a1-3)]GlcNAc(b1-2)Man(a1-6)]Man(b1-4)GlcNAc(b1-4)GlcNAc
# Summary of the method: as §1
# [4] = molecular target: Fuc(a1-2)Gal(b1-4)[Fuc(a1-3)]GlcNAc(b1-3)[Neu5Ac(a2-6)Gal(b1-4)GlcNAc(b1-6)]Gal(b1-4)Glc
# Summary of the method: as §1
# Fuc(a1-2)Gal6S(b1-4)Glc = molecular target: Fuc(a1-2)Gal6S(b1-4)Glc
# Summary of the method: as §1
# [5] = molecular target: Fuc(a1-2)[Gal(a1-3)]Gal(b1-3)GlcNAc
# Summary of the method: as §1
# [6] = molecular target: Fuc(a1-2)[GalNAc(a1-3)]Gal(b1-3)GalNAc(b1-3)Gal(a1-4)Gal(b1-4)Glc
# Summary of the method: as §1
# [7] = molecular target: Fuc(a1-2)[GalNAc(a1-3)]Gal(b1-4)GlcNAc(b1-2)Man(a1-3)[Fuc(a1-2)[GalNAc(a1-3)]Gal(b1-4)GlcNAc(b1-2)Man(a1-6)]Man(b1-4)GlcNAc(b1-4)[Fuc(a1-6)]GlcNAc
# Summary of the method: as §1
# [8] = molecular target: Fuc(a1-2)[GalNAc(a1-3)]Gal(b1-4)GlcNAc(b1-3)Gal(b1-4)GlcNAc(b1-3)Gal(b1-4)GlcNAc
# Summary of the method: as §1
# [9] = molecular target: Fuc(a1-2)[GalNAc(a1-3)]Gal(b1-4)[Fuc(a1-3)]GlcNAc(b1-3)GalNAc
# Summary of the method: as §1
# Fuc(a1-4)GlcNAc = molecular target: Fuc(a1-4)GlcNAc
# Summary of the method: as §1
# [10] = molecular target: Gal(a1-3)Gal(b1-4)GlcNAc(b1-2)Man(a1-3)[Gal(a1-3)Gal(b1-4)GlcNAc(b1-2)Man(a1-6)]Man(b1-4)GlcNAc(b1-4)GlcNAc
# Summary of the method: as §1
# Gal(b1-3)GalNAc(b1-3)Gal = molecular target: Gal(b1-3)GalNAc(b1-3)Gal
# Summary of the method: as §1
# [11] = molecular target: Gal(b1-3)GlcNAc(a1-6)Gal(b1-4)GlcNAc
# Summary of the method: as §1
# [12] = molecular target: Gal(b1-3)GlcNAc(b1-2)Man(a1-3)[Gal(b1-3)GlcNAc(b1-2)Man(a1-6)]Man(b1-4)GlcNAc(b1-4)[Fuc(a1-6)]GlcNAc
# Summary of the method: as §1
# [13] = molecular target: Gal(b1-3)GlcNAc(b1-2)[Gal(b1-3)GlcNAc(b1-6)]Man(a1-6)[Gal(b1-3)GlcNAc(b1-2)Man(a1-3)]Man(b1-4)GlcNAc(b1-4)GlcNAc
# Summary of the method: as §1
# [14] = molecular target: Gal(b1-3)GlcNAc(b1-3)Gal(b1-4)Glc
# Summary of the method: as §1
# [15] = molecular target: Gal(b1-3)GlcNAc(b1-3)Gal(b1-4)GlcNAc(b1-2)[Gal(b1-3)GlcNAc(b1-3)Gal(b1-4)GlcNAc(b1-6)]Man(a1-6)[Gal(b1-3)GlcNAc(b1-3)Gal(b1-4)GlcNAc(b1-2)Man(a1-3)]Man(b1-4)GlcNAc(b1-4)[Fuc(a1-6)]GlcNAc
# Summary of the method: as §1
# [16] = molecular target: Gal(b1-3)GlcNAc(b1-3)Gal(b1-4)GlcNAc(b1-3)Gal(b1-4)GlcNAc(b1-2)[Gal(b1-3)GlcNAc(b1-3)Gal(b1-4)GlcNAc(b1-3)Gal(b1-4)GlcNAc(b1-6)]Man(a1-6)[Gal(b1-3)GlcNAc(b1-3)Gal(b1-4)GlcNAc(b1-3)Gal(b1-4)GlcNAc(b1-2)Man(a1-3)]Man(b1-4)GlcNAc(b1-4)[Fuc(a1-6)]GlcNAc
# Summary of the method: as §1
# [17] = molecular target: Gal(b1-3)[Fuc(a1-4)]GlcNAc(b1-6)GalNAc
# Summary of the method: as §1
# [18] = molecular target: Gal(b1-4)GalNAc(a1-3)[Fuc(a1-2)]Gal(b1-4)GlcNAc
# Summary of the method: as §1
# Gal(b1-4)Glc = molecular target: Gal(b1-4)Glc
# Summary of the method: as §1
# [19] = molecular target: Gal(b1-4)GlcNAc(b1-3)Gal(b1-3)GalNAc
# Summary of the method: as §1
# [20] = molecular target: Gal(b1-4)GlcNAc(b1-3)Gal(b1-4)GlcNAc(b1-3)Gal(b1-4)GlcNAc(b1-3)Gal(b1-4)GlcNAc(b1-3)Gal(b1-4)GlcNAc(b1-2)Man(a1-3)[Gal(b1-4)GlcNAc(b1-3)Gal(b1-4)GlcNAc(b1-3)Gal(b1-4)GlcNAc(b1-3)Gal(b1-4)GlcNAc(b1-3)Gal(b1-4)GlcNAc(b1-2)Man(a1-6)]Man(b1-4)GlcNAc(b1-4)GlcNAc
# Summary of the method: as §1
# [21] = molecular target: Gal(b1-4)GlcNAc(b1-3)Gal(b1-4)GlcNAc(b1-3)Gal(b1-4)GlcNAc(b1-3)Gal(b1-4)GlcNAc(b1-3)Gal(b1-4)GlcNAc(b1-2)[Gal(b1-4)GlcNAc(b1-3)Gal(b1-4)GlcNAc(b1-3)Gal(b1-4)GlcNAc(b1-3)Gal(b1-4)GlcNAc(b1-3)Gal(b1-4)GlcNAc(b1-6)]Man(a1-6)[Gal(b1-4)GlcNAc(b1-3)Gal(b1-4)GlcNAc(b1-3)Gal(b1-4)GlcNAc(b1-3)Gal(b1-4)GlcNAc(b1-3)Gal(b1-4)GlcNAc(b1-2)Man(a1-3)]Man(b1-4)GlcNAc(b1-4)[Fuc(a1-6)]GlcNAc
# Summary of the method: as §1
# Gal3S(b1-4)Glc = molecular target: Gal3S(b1-4)Glc
# Summary of the method: as §1
# Gal6S(b1-3)GlcNAc = molecular target: Gal6S(b1-3)GlcNAc
# Summary of the method: as §1
# [22] = molecular target: GalNAc(a1-3)GalNAc(b1-3)Gal(a1-4)Gal(b1-4)Glc
# Summary of the method: as §1
binder,measurement,setting,value
B1,glycan array binding signal (z-score),[1],-0.342
same,glycan array binding signal (z-score),[2],-0.052
same,glycan array binding signal (z-score),[3],0.133
same,glycan array binding signal (z-score),[4],-0.355
same,glycan array binding signal (z-score),Fuc(a1-2)Gal6S(b1-4)Glc,-0.056
same,glycan array binding signal (z-score),[5],-0.256
same,glycan array binding signal (z-score),[6],-0.248
same,glycan array binding signal (z-score),[7],-0.394
same,glycan array binding signal (z-score),[8],0.141
same,glycan array binding signal (z-score),[9],19.2
same,glycan array binding signal (z-score),Fuc(a1-4)GlcNAc,1.73
same,glycan array binding signal (z-score),[10],1.67
same,glycan array binding signal (z-score),Gal(b1-3)GalNAc(b1-3)Gal,-0.089
same,glycan array binding signal (z-score),[11],-0.163
same,glycan array binding signal (z-score),[12],0.621
same,glycan array binding signal (z-score),[13],0.171
same,glycan array binding signal (z-score),[14],-0.264
same,glycan array binding signal (z-score),[15],1.82
same,glycan array binding signal (z-score),[16],0.259
same,glycan array binding signal (z-score),[17],2.73
same,glycan array binding signal (z-score),[18],-0.051
same,glycan array binding signal (z-score),Gal(b1-4)Glc,-0.288
same,glycan array binding signal (z-score),[19],-0.264
same,glycan array binding signal (z-score),[20],0.072
same,glycan array binding signal (z-score),[21],0.919
same,glycan array binding signal (z-score),Gal3S(b1-4)Glc,-0.263
same,glycan array binding signal (z-score),Gal6S(b1-3)GlcNAc,0.772
same,glycan array binding signal (z-score),[22],-0.169
